Only some compounds are listed: those with a hit (about 4% of all), similar ones and a draw of the others.
FGF22 binding – binders of recombinant human FGF22 by thermal shift | SYPRO orange fluorescence; percent of sucrose octasulfate shift, DMSO zero | activity (Tm shift, normalised), % at 9.99 µM | 340,000 compounds, 1.5% hits;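 active means mean Tm shift, scaled 0 neutral to 100 positive control, at about 1.3% or above, every replicate too, limit read from the data; inconclusive means no clear call, values can overlap the other calls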
MLL AF4-AF9 inh – MLL-AF4/AF9 protein interaction inhibition; P42568; AlphaScreen, biotin-AF4 peptide binding to FLAG-AF9; 350,000 compounds, 0.47% hits; inhibition, % at 10 µM;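 active means every replicate reaching a set inhibition limit, whatever the replicate mean, cut at about 25% in these data; inconclusive means mean inhibition reaches that limit but some replicates miss it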
DENV2 CPE – inhibitors of DENV2 cytopathic effect; CPE inhibition, % at 9.99 µM; DENV2-infected cells, cytopathic effect rescue, plate reader; 350,000 compounds, 1.7% hits; AID 651640; in the data active means CPE inhibition above about 20%, passing the limit was not always enough; inconclusive means no clear call, values can overlap the other calls; tested in BHK-21 cells
ERAP1 HTS inh – ERAP1 (human) enzyme inhibition; Q9NZ08; recombinant ERAP1, Leu-AMC fluorescence, 60 min; inhibition, % at 10.7 µM; 340,000 compounds, 0.15% hits; AID 652197;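 active means mean replicate inhibition of at least 30%, or all replicates individually reaching that 30% level; inactive means mean below 30% and not every replicate reaching it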
Target sequence (Q9NZ08 whole entry, looked up): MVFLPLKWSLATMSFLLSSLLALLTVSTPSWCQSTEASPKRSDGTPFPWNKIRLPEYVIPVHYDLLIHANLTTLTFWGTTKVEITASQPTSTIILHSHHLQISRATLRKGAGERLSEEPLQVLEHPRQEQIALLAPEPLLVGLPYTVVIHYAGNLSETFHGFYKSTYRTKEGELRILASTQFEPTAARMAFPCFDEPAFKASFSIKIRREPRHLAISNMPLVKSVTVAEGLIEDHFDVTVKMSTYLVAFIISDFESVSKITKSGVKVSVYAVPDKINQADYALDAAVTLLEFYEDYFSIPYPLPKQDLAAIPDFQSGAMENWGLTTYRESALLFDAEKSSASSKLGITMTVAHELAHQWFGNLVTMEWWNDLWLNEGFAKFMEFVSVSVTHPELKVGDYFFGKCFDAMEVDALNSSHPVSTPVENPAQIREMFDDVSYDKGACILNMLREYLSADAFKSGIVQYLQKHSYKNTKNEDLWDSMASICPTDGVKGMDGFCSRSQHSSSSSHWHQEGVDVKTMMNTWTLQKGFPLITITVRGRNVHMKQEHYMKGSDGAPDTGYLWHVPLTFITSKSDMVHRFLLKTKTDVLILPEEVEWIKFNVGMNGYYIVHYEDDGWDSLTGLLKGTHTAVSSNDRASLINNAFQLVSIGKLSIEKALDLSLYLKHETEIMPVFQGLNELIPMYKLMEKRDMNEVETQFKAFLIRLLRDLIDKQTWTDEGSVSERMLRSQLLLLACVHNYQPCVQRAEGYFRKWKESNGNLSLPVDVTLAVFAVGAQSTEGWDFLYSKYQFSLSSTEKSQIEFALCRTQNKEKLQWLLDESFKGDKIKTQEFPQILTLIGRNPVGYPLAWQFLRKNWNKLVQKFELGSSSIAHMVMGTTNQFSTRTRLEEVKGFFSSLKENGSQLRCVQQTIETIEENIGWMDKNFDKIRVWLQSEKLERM
RAD52 inh – RAD52 (human) annealing inhibition; 360,000 compounds, 0.46% hits; P43351; recombinant RAD52 DNA annealing, FRET fluorescence; inhibition, % at 18.7 µM;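 active means every replicate showing at least 50% inhibition; inconclusive means mean inhibition at least 50% but not in every replicate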
Each line names hits and unclear results; the compound was inactive in the other large screens; ! = a repeat was not active.

O=C(C[C@H]1C[C@H]2c3cc(NC(=O)Nc4ccccc4F)ccc3O[C@H]2[C@H](CO)O1)NCc1ccc2c(c1)OCO2	none
COc1ccc2c3c([nH]c2c1)[C@@H](CO)N(S(C)(=O)=O)CC31CCN(CC2CC2)CC1	none
Cc1cc(C(=O)Nc2cccc3c2O[C@@H](CN(C)C(=O)Nc2ccc4c(c2)OCO4)[C@@H](C)CN([C@H](C)CO)C3=O)n(C)n1	none
C[C@@H]1CN([C@H](C)CO)C(=O)c2cccc(NC(=O)Nc3ccc(C(F)(F)F)cc3)c2O[C@H]1CN(C)C(=O)Nc1ccccc1	none
CN(C)c1ccc(/C=C2\CCC/C(=C\c3ccccc3)C2=O)cc1	none
O=C(Cn1sc2ccccc2c1=O)Nc1ccc(Br)cc1	DENV2 CPE inconclusive
COc1ccc(C(=O)CSc2nnc(CN3CCCC3)n2-c2ccc(F)cc2)c(OC)c1	FGF22 binding 44
O=C(CSc1nc(C2CCCCC2)nc2ccccc12)NCc1ccc2c(c1)OCO2	FGF22 binding 43.6
CCCN1C(=O)C2(SC(NC(C)=O)=NN2C(C)=O)c2cc(C)cc(C)c21 (centres undefined)	DENV2 CPE inconclusive
COc1cc(/C=N/NC(=O)c2ccncc2)ccc1OC(C)=O	none (no result: ERAP1 HTS inh)
CC(=O)Nc1cccc(NC(=O)CSc2nnc(NC(=O)c3ccco3)s2)c1	FGF22 binding 1.5, DENV2 CPE inconclusive
CCC(=O)N1[C@H](C#N)[C@H](c2ccccc2-c2cccc(C)c2)[C@@H]1CO	DENV2 CPE 24
CCSc1nnc(CNC(=O)c2ccccc2F)n1-c1ccccc1OC	FGF22 binding 43
COc1ccc(-c2nc(S(=O)(=O)c3ccccc3)c(N3CCN(C)CC3)o2)cc1	FGF22 binding 46
COc1ccc(NC(=O)c2nn(C)cc2[N+](=O)[O-])cc1	none
Cc1noc(C)c1S(=O)(=O)Nc1ccc2c(c1)CC(=O)N([C@H](C)CO)C[C@@H](C)[C@@H](CN(C)C(=O)Nc1ccccc1)O2	none
COc1cccc(CN(C)C[C@@H]2OCc3ccccc3-c3c(n(C)c4ccccc34)C(=O)N([C@@H](C)CO)C[C@H]2C)c1	DENV2 CPE 49.3!
COc1ccc2c3c([nH]c2c1)[C@H](CO)N(C(=O)CN(C)C)CC31CN(Cc2ccccc2Cl)C1	MLL AF4-AF9 inh 32, DENV2 CPE 33 (no result: ERAP1 HTS inh, RAD52 inh)
COc1ccc2c3c([nH]c2c1)[C@H](CO)N(C(=O)Nc1ccc(F)cc1)CC31CN(S(=O)(=O)c2cn(C)cn2)C1	none
O=c1cc(-c2ccccc2)oc2ccccc12	none
O=C(C1CC1)N1CC[C@@H]2[C@H]1c1cc(Br)ccc1N[C@@H]2CO	DENV2 CPE 35.6 (no result: FGF22 binding, MLL AF4-AF9 inh, ERAP1 HTS inh, RAD52 inh)
COc1ccc(OCC(=O)N/N=C/C=C/c2ccccc2)cc1	FGF22 binding 43
CN(C(=O)COC(=O)/C=C/c1cn(-c2ccccc2)nc1-c1ccc2c(c1)OCCO2)C1CCS(=O)(=O)C1 (centres undefined)	FGF22 binding 43
Cc1nnsc1SCCNC(=O)Nc1ccc(Cl)cc1	FGF22 binding 43.6
O=C(COc1cccc2cccnc12)N1CCc2ccccc21	FGF22 binding 43
COc1ccc(CN(C)C[C@H]2Oc3ccc(NS(=O)(=O)c4ccc(F)cc4)cc3CC(=O)N([C@H](C)CO)C[C@H]2C)cc1	none
O=C(NC1CCCCC1)N[C@@H]1CC[C@@H](CCNS(=O)(=O)c2ccccc2)O[C@H]1CO	none
O=C(NCC[C@H]1CC[C@H](NS(=O)(=O)c2cccc(F)c2)[C@H](CO)O1)c1cnccn1	none
CCCN1C(=O)/C(=C/c2nc3ccccc3c(=O)[nH]2)c2ccccc21	none
O=C(C[C@@H]1CC[C@H]2[C@@H](COC[C@@H](O)CN2Cc2ccc3c(c2)OCO3)O1)N1CCOCC1	DENV2 CPE 29.8
C[C@@H]1CN([C@@H](C)CO)C(=O)c2cc(NC(=O)CCCCCC(=O)Nc3ccccc3N)ccc2O[C@@H]1CN(C)C	none
COCCOC(=O)N1C(=O)[C@@]2(c3cc(C#CC4(O)CCCCCC4)ccc31)[C@H](c1ccc(OCCO)cc1)N1[C@H](c3ccccc3)[C@H](c3ccccc3)OC(=O)[C@H]1[C@@H]2C(N)=O	DENV2 CPE 68.9
O=C(/C=C/c1ccccc1)N1CCC(c2ccccc2)C1 (centres undefined)	none
C[C@@H]1CN([C@@H](C)CO)C(=O)c2cc(NC(=O)NC3CCCCC3)ccc2O[C@@H](C)CCCCO[C@H]1CN(C)Cc1ccc2c(c1)OCO2	DENV2 CPE 45
COC(=O)[C@H]1[C@H](CO)[C@H]2Cn3c(ccc(C4=CCCCC4)c3=O)[C@H]2N1C(=O)C1CCC1	none
COc1ccc(-c2cnc3n2CCCCC3)cc1	DENV2 CPE 44 (no result: FGF22 binding, ERAP1 HTS inh)
CN(C)c1ccc(C(c2ccc(N(C)C)cc2)c2ccc([N+](=O)[O-])cc2)cc1	MLL AF4-AF9 inh 27
CC1=CCC[C@H]2[C@H](C1)C(=O)C[C@@H](C)[C@]2(C)CC/C(=C/CO)CO	DENV2 CPE 23.9
C[C@@H]1CN([C@H](C)CO)C(=O)c2c(c3ccccc3n2C)-c2ccccc2CO[C@H]1CN(C)C(=O)CCN(C)C	RAD52 inh 56.6
COC(=O)c1c(C)[nH]c(O)c1C=Nc1ccc(Oc2ccccc2)cc1	FGF22 binding 44
O=[N+]([O-])c1ccccc1N=Nc1ccc(O)cc1	none (no result: ERAP1 HTS inh)
Cc1n[nH]c(=O)nc1N/N=C/c1ccco1	FGF22 binding 44 (no result: DENV2 CPE)
CCCCNC(=O)c1cc2c(C)cc(C)cc2[nH]1	DENV2 CPE 57
CN(C)c1ccc(CN2CCC(C(=O)NC(c3ccc(F)cc3)c3ccc4ccccc4n3)CC2)cc1 (centres undefined)	MLL AF4-AF9 inh 42
CCOC(=O)N1CCC(C(=O)NNC(=O)c2ccc(Cl)cc2Cl)CC1	DENV2 CPE 45.3
CCOC(=O)Cn1c(=O)oc2cc(S(=O)(=O)NC3CCCc4ccccc43)ccc21 (centres undefined)	DENV2 CPE 27
C[C@H](CO)N1C[C@H](C)[C@H](CN(C)Cc2ccc(C(=O)O)cc2)OCCCC[C@H](C)Oc2ccc(NC(=O)Nc3ccc(C(F)(F)F)cc3)cc2C1=O	none
COc1cccc(C2=NN(C(=O)c3ccco3)C(O)(C(F)(F)F)C2)c1 (centres undefined)	none
COc1ccc(NC(=O)Nc2ccc3c(c2)C(=O)N([C@H](C)CO)C[C@H](C)[C@H](CN(C)C(=O)Nc2ccc4c(c2)OCO4)OCCCC[C@@H](C)O3)cc1	DENV2 CPE 40.2
CN(C)C(=O)c1cccc(-c2ccc(C3[C@@H]4CN(S(=O)(=O)c5cccc(Cl)c5)C[C@H]3N4)cc2)c1 (some centres undefined)	none (no result: MLL AF4-AF9 inh, ERAP1 HTS inh, RAD52 inh)
COc1ccccc1/C=C/C=N/NC(=O)Cc1cccn1C	MLL AF4-AF9 inh 56
NC(=O)C(=O)N/N=C/c1c[nH]c2ccc(Br)cc12	none
CCCNC(=O)N[C@H]1CC[C@@H](CCn2cc(C3CCCC3)nn2)O[C@@H]1CO	none (no result: MLL AF4-AF9 inh)
O=C(Nc1cccc(F)c1)N1CC(=O)N2[C@H](CO)[C@@H](c3ccc(Br)cc3)[C@H]2C1	DENV2 CPE inconclusive
CN(C)c1ccc2c(c1)[C@@H]1C[C@H](CC(=O)NCc3cccc(F)c3)O[C@H](CO)[C@@H]1O2	none
CCOc1ccc2[nH]c3ncccc3c(=O)c2c1	DENV2 CPE 30.2

Compound activity: PubChem, Broad Institute
